Reference: PubChem BioAssay AID493131 (Broad Institute, 2011)
Out of some 340,000 compounds screened, about 3,300 (0.97%) were called active. The sample holds actives, similar compounds and a random draw of the others, so the mix is not that of the screen. A number with no mark means an inactive call.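 The calls were made as follows: active = mean activation above about 17%, with every replicate also reaching it (limit read from the data, passing the limit was not always enough); inconclusive = only one of the two conditions met; inactive = the rest.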

What follows are compounds tested against Protein FosB (Mus musculus) (UniProt P13346) (assay: enhancers of mouse delta FosB DNA binding – biochemical, fluorescence polarization, TAMRA-CDK5 oligo, single point, primary screen (AID 493131;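 also: fluorescence polarization rise as delta FosB binds a TAMRA Cdk5 AP-1 oligo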)). Settings: purified delta FosB, at 25 µM, active compounds read high, percent of positive-control signal above neutral wells.
Chain of Protein FosB (Mus musculus) (P13346 whole entry, looked up): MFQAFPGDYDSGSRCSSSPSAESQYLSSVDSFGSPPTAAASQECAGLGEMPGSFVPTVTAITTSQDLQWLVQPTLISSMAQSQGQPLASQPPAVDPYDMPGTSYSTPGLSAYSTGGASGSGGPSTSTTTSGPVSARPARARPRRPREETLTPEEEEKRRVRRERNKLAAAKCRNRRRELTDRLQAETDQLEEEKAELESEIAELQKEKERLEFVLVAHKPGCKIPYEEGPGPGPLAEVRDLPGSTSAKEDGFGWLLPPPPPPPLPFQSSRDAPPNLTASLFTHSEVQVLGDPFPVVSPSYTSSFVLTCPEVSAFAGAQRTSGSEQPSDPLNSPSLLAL

Structure (SMILES) | activation
O=c1c2ccccc2oc2nc(C3CCCCC3)n(Cc3ccco3)c(=O)c12 | 34% (active)
CCCSc1nc2sc3c(c2c(=O)n1-c1ccc(OC)cc1)CCN(C)C3 | -14.7%
C/C=C(\C)C(=O)N1CC2(CC(c3cccc(NC(=O)CCCCC)c3)=NO2)C[C@@H]1C(N)=O (stereo partly drawn) | -1.2%
CCOc1ccc2nc(NC(=O)c3cc([N+](=O)[O-])ccc3N3CCOCC3)sc2c1 | 26.6% (active)
O=C(CSCc1ccc([N+](=O)[O-])cc1)Nc1cccc(C(=O)Nc2ccccc2C(=O)O)c1 | -3.8%
CSCCC(NC(=O)COc1ccccc1)C(=O)N(C)CC(=O)Nc1ccc(C)cc1 (stereo not drawn) | -10.6%
COC(=O)c1ccc(CSc2ccc(S(=O)(=O)N3CCCCC3)cn2)cc1 | 8.71%
COc1ccccc1NC(=O)CCC(=O)OC(C)C(=O)c1ccccc1 (stereo not drawn) | -0.918%
CC(=O)N1CSCC1C(=O)O (stereo not drawn) | 0.385%
COc1cccc(NC(=O)Cn2c3ccc(F)cc3c3nc4n(c(=O)c32)CCS4)c1 | 20.4% (active)
O=C(NCc1cccnc1)C12CC3CC(CC(C3)C1)C2 | 0.989%
CCCc1nnc(SCC(=O)Nc2ccc(C(=O)OCC)cc2)o1 | -7.89%
CCN(CC)CCNc1ccc(Cl)cc1[N+](=O)[O-] | 4.58%
Cc1cccc2c1-c1sc(C(=O)NCCCN3CCc4ccccc4C3)cc1CO2 | 22.8% (active)
COc1cccc2c1C(=O)c1c(O)c3c(c(O)c1C2=O)CC(O)(C(C)=NNC(=O)c1ccc(Cl)c(Cl)c1)CC3OC1CC(N)C(O)C(C)O1 (stereo not drawn) | -409%
CCc1cccc(NC(=O)COC(=O)c2cc(=O)c3ccccc3o2)c1 | -5.91%
COc1ccc(C(=O)C2CCCN(S(=O)(=O)c3cccc(C)c3)C2)c(C)c1 (stereo not drawn) | -8.61%
O=C(CNS(=O)(=O)c1ccc(Br)s1)NCc1ccc2c(c1)OCO2 | -7.24%
COc1ccccc1CNC(=O)COC(=O)CNS(=O)(=O)c1ccc(NC(C)=O)cc1 | 0.477%
Cc1ccsc1C(=O)NNC(=O)COc1ccc(Br)cc1 | -0.652%
COc1cccc(OCc2cc(/C=N/NC(=O)c3nc(Cl)c(Cl)c(N)c3Cl)ccc2OC)c1 | 59.2% (active)
CCC(CO)Oc1cc(NC(=O)c2cccc3ccccc23)c2ncn(C(C)C)c2c1 (stereo not drawn) | -12.6%
COc1ccc(-c2cc3ncccc3cn2)cc1 | -21.2%
O=C(COCc1cc(-c2ccc3c(c2)OCO3)on1)N1CCN(c2cccc(Cl)c2)CC1 | -10.2%

Structure (SMILES) | activation
CC1(C)CC2CC(C)(CN2c2ncnc3ccc(Br)cc23)C1 (stereo not drawn) | -14.7%
COc1ccccc1C(=O)NCC(=O)OCC(=O)Nc1nnc(-c2ccccc2)o1 | 0.87%
COc1cc(/C=C/C(=O)Nc2ccc(OC)c(S(=O)(=O)N3CCOCC3)c2)ccc1OCC#N | -6.09%
Cc1ccc(C(C)C)c(OCCSc2nc3ccccc3n2CC(=O)O)c1 | -20.9%
CCCCNC(=S)N/N=C1\CCCCc2ccccc21 | -5.41%
CCOc1ccccc1NC(=O)Cn1ncc2ccc([N+](=O)[O-])cc21 | -5.27%
Clc1ccc(C2[C@H]3CN(CC4CCCCC4)[C@H](c4ccccc4)C34CC2(c2cccnc2)C4)cn1 (stereo partly drawn) | 2.72%
COc1ccc(NC(=O)CCC(=O)N2CCN(S(=O)(=O)c3ccc(C)cc3)CC2)c(OC)c1 | -2.45%
O=C(N/N=C/c1cccc(Br)c1)c1ccc(N2CCCC2=O)cc1 | 86.6% (active)
COc1ccc(C(=O)Nc2ccccc2C(=O)N2CCN(c3ccccc3)CC2)cc1 | -0.701%
O=C(CS(=O)(=O)c1ccccc1)Nc1ccc(S(=O)(=O)Nc2ccccn2)cc1 | 1.81%
O=C(NCc1ccco1)c1ccc(Cn2c(=O)c3sccc3n(Cc3ccc(F)cc3)c2=O)cc1 | -6.02%
CC(=O)Nc1ccc(C(=O)CSc2nnc(Cc3ccccc3)o2)cc1 | 32.2% (active)
COc1ccc([N+](=O)[O-])cc1N(CC(O)Cn1nnc2ccccc21)S(=O)(=O)c1ccc(C)cc1 (stereo not drawn) | -8.08%
COc1ccccc1OCC(=O)Nc1ccccc1C(=O)NC1CC1 | -0.401%
COc1ccc(/C=C/C(=O)Nc2ccc(C)cc2)cc1S(=O)(=O)N1CCOCC1 | -1.41%
COc1ccc(-c2cc(=O)c3c(O)cc(O[C@@H]4O[C@H](CO[C@@H]5O[C@@H](C)[C@H](O)[C@@H](O)[C@H]5O)[C@@H](O)[C@H](O)[C@H]4O)cc3o2)cc1O | 74.8% (active)
COc1ccc(-n2cnc3cc(NCc4ccco4)ccc32)cc1 | -0.508%
COCCOC(=O)C1=C(C)Nc2nc(C)nn2C1c1ccccc1 (stereo not drawn) | -7.61%
CC(=O)N1CCN(CC(c2ccccc2)c2ccccc2)CC1 | 1.45%
O=[N+]([O-])c1ccc(N2CCN(c3ccc(O)cc3)CC2)c(Cl)c1 | -9.93%
COc1ccccc1NC(=O)C1=C(C)Nc2nnnn2C1c1cccc(Br)c1 (stereo not drawn) | 27.9% (active)
COc1ccc(N(CC(=O)N/N=C/c2cccc3c2OCCO3)S(=O)(=O)c2ccc(NC(C)=O)cc2)cc1 | -0.26%
O=C1c2cccnc2C(Nc2ccc(S(=O)(=O)N3CCCCCC3)cc2)N1Cc1ccccc1 (stereo not drawn) | -10.2%
